{"source": "PubChem BioAssay AID463082", "about": "(The Scripps Research Institute Molecular Screening Center, 2010)", "note": "Screen size: about 330,000 compounds; about 4,900 (1.5%) were called active.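 How the source made its calls: active means inhibition above the mean inhibition across the screen plus 3 SD (cut at about 25% in these data); inactive means the rest.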 What follows is part of a selection rich in actives, with near analogues and random picks from the rest.", "data": [{"target": "Platelet-activating factor acetylhydrolase (Homo sapiens) (UniProt Q13093)", "sequence (Q13093 whole entry, looked up)": "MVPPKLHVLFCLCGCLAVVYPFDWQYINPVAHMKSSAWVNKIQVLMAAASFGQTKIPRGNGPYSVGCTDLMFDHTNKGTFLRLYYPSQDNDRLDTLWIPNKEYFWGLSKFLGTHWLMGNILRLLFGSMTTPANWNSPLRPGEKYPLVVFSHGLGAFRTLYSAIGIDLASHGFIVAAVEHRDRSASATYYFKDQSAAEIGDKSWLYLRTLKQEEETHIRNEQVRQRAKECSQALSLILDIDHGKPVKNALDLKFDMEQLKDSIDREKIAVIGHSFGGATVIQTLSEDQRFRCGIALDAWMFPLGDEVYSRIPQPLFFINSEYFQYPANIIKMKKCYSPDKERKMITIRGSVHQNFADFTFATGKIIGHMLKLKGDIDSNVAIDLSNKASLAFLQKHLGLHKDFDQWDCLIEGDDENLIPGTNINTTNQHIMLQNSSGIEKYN", "assay": "pPAFAH enzyme inhibitors, primary screen, biochemical, fluorescence polarization, human (AID 463082);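 further: inhibitors block binding of the rhodamine activity-based probe so polarization drops; 0% = enzyme with DMSO and 100% = wells lacking pPAFAH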", "details": "recombinant pPAFAH, FP-rhodamine probe fluorescence polarization; at 3.39 µM; stronger effect = higher value", "values": [{"smiles": "O=C(COC(=O)COc1cccc(F)c1)NCC1CCCCC1", "inhibition": "7.16% (inactive)"}, {"smiles": "O=C(Cc1ccccc1)NC(=S)Nc1ccc(N2CCCCC2)cc1", "inhibition": "28.6% (active)"}, {"smiles": "COc1ccccc1-n1c(-c2cc(-c3ccco3)[nH]n2)n[nH]c1=S", "inhibition": "28.5% (active)"}, {"smiles": "O=C(COc1coc(CN2CCN(c3ccccc3)CC2)cc1=O)N1CCc2ccccc21", "inhibition": "-5.69% (inactive)"}, {"smiles": "COc1ccc(N(CC(=O)Nc2cc(OC)cc(OC)c2)S(=O)(=O)c2c(C)n[nH]c2C)cc1", "inhibition": "1.91% (inactive)"}, {"smiles": "Cc1c(C(=O)OCC(=O)N(CCC#N)c2ccccc2)oc2c1ccc1ccccc12", "inhibition": "-0.27% (inactive)"}, {"smiles": "Cc1cc(C(=O)CSc2nc(N)cc(=O)[nH]2)c(C)n1Cc1ccco1", "inhibition": "13.6% (inactive)"}, {"smiles": "CCOC(=O)c1c(-c2ccccc2)oc2cc(Br)c(O)c(C=O)c12", "inhibition": "30.1% (active)"}, {"smiles": "CCCn1c(SCC(=O)c2ccc3c(c2)OCCO3)nnc1C(C)C", "inhibition": "3.84% (inactive)"}, {"smiles": "C[C@H](CO)N1C[C@H](C)[C@@H](CN(C)C(=O)Nc2ccc3c(c2)OCO3)Oc2c(cccc2N(C)C)C1=O", "inhibition": "3.8% (inactive)"}, {"smiles": "CCn1c(Cc2cccs2)nnc1SCC(=O)c1ccc(C)cc1", "inhibition": "9.49% (inactive)"}, {"smiles": "COc1ccc(COC(=O)NC(C(=O)O)c2ccccc2)cc1", "note": "(stereo unspecified)", "inhibition": "-0.13% (inactive)"}, {"smiles": "CCN(Cc1ccccc1)C(=O)CSc1nc(C)cc2c1C(=O)OC2", "inhibition": "7% (inactive)"}, {"smiles": "Cc1ccc(N=C2NC(=O)/C(=C/C=C/c3ccco3)S2)cc1C", "inhibition": "57.3% (active)"}, {"smiles": "O=C(Cn1ncc2c3ccccc3n(Cc3ccccc3)c2c1=O)NCc1ccccn1", "inhibition": "-0.14% (inactive)"}, {"smiles": "COCCNC(=O)Nc1ccc2nc(-c3ccco3)c(-c3ccco3)nc2c1", "inhibition": "75.6% (active)"}, {"smiles": "Cc1c(C)c2ccc(OCC(=O)N3CCC(C(=O)O)CC3)c(C)c2oc1=O", "inhibition": "-1.32% (inactive)"}, {"smiles": "CCCc1ccc(C(=O)[C@@H]2[C@@H](C(C)=O)N3c4ccc(F)cc4C=C[C@@H]3[C@@]23C(=O)Nc2ccccc23)cc1", "inhibition": "2.89% (inactive)"}, {"smiles": "COc1ccc(CNC(=O)Cc2ccc(-c3ccccc3)cc2)cc1OC", "inhibition": "31.1% (active)"}, {"smiles": "CCN(CC)C(=O)[C@H]1CC(CC(=O)NCc2ccco2)C(=O)N2CCc3c([nH]c4ccccc34)[C@]12C", "note": "(stereo partly specified)", "inhibition": "-0.35% (inactive)"}, {"smiles": "Cc1ccnc2nc(C(=O)Nc3nnc(-c4ccccc4)o3)nn12", "inhibition": "8.88% (inactive)"}, {"smiles": "Cc1ccn2c(=O)nc(SCC(=O)NCc3ccc4c(c3)OCO4)nc2c1", "inhibition": "10.4% (inactive)"}, {"smiles": "COc1cccc(CNC(=O)c2nnn(CC(=O)Nc3cc(Cl)ccc3C)c2N)c1", "inhibition": "-8.08% (inactive)"}, {"smiles": "COC(=O)C1(CCSC)NC(c2ccc(OC)cc2OC)C2C(=O)N(c3cccc(C(C)=O)c3)C(=O)C21", "note": "(stereo unspecified)", "inhibition": "8.06% (inactive)"}, {"smiles": "NS(=O)(=O)c1ccc(CNC(=O)c2cccc(Oc3ccccc3)c2)cc1", "inhibition": "4.17% (inactive)"}, {"smiles": "COc1ccc(N2CCN(C3CC(=O)N(c4ccc5c(c4)OCCO5)C3=O)CC2)cc1", "note": "(stereo unspecified)", "inhibition": "-4.08% (inactive)"}, {"smiles": "COc1ccc(/C=C/C(=O)N2CCCC2)cc1OC", "inhibition": "0% (inactive)"}, {"smiles": "C=C(C)CNC(=O)c1ccc(OC2CCN(C(=O)COC)CC2)cc1", "inhibition": "-1.41% (inactive)"}, {"smiles": "S=C(NCCc1ccccc1)NCC1CCCO1", "note": "(stereo unspecified)", "inhibition": "3.38% (inactive)"}, {"smiles": "CCN(CC)S(=O)(=O)c1cc([N+](=O)[O-])ccc1NNC(=O)Nc1ccccc1", "inhibition": "12% (inactive)"}, {"smiles": "CCn1c(SCC(=O)Nc2sc(C)c(C)c2C#N)nnc1C1CC1", "inhibition": "1.95% (inactive)"}, {"smiles": "COc1ccccc1N1CC(C(=O)NCCN2C(=O)S/C(=C\\c3cccnc3)C2=O)CC1=O", "note": "(stereo unspecified)", "inhibition": "4.51% (inactive)"}, {"smiles": "Cc1nn(C)cc1C(=O)c1ccccc1", "inhibition": "-11.2% (inactive)"}, {"smiles": "CCN1/C(=C\\c2ccc3ccccc3[n+]2CC)Sc2cc(C)ccc21", "inhibition": "36.3% (active)"}, {"smiles": "COc1ccc(NC(C)=O)cc1NC(=O)CN1CCN(C2c3ccccc3-c3ccccc32)CC1", "inhibition": "7.04% (inactive)"}, {"smiles": "CC(C)(C)OC(=O)C[C@H]1C/C=C\\C[C@@H](CC(=O)N[C@H](CO)Cc2ccccc2)C(=O)NC[C@@H](c2ccccc2)OC1=O", "inhibition": "1.87% (inactive)"}, {"smiles": "Cn1c(=O)c2c(ncn2CC(=O)N/N=C/c2cn[nH]c2-c2ccc(F)cc2)n(C)c1=O", "inhibition": "1.61% (inactive)"}, {"smiles": "CCCCN(C)CCC(=O)Nc1ccc(Cl)cc1", "inhibition": "1.11% (inactive)"}, {"smiles": "CC/C(=N\\NC(=O)c1ccccc1Cl)c1ccc(Br)s1", "inhibition": "2.32% (inactive)"}, {"smiles": "COCCN1C(=O)C(=O)/C(=C(/O)c2ccc(S(=O)(=O)N3CCCCC3)cc2)C1c1ccc(OC)c(OC)c1", "note": "(stereo unspecified)", "inhibition": "-2.4% (inactive)"}, {"smiles": "O=C(CCCN1C(=O)CCC1=O)Nc1ccc(Cl)c(C(F)(F)F)c1", "inhibition": "5.28% (inactive)"}, {"smiles": "Nc1c(C(=O)NCc2ccccc2)sc2nc3c(cc12)C(=O)CCC3", "inhibition": "9% (inactive)"}, {"smiles": "COc1cccc(NS(=O)(=O)c2ccc3[nH]cc(C(=O)NCCCOC(C)C)c(=O)c3c2)c1", "inhibition": "29% (active)"}, {"smiles": "Cc1ccc(NC(=O)N2CCC(c3nc4c(nnn4Cc4c(F)cccc4Cl)c(=O)[nH]3)CC2)cc1", "inhibition": "27.7% (active)"}, {"smiles": "O=C(COC(=O)Cc1ccc(Br)cc1)Nc1ccc(N2CCOCC2)cc1", "inhibition": "6.93% (inactive)"}, {"smiles": "Cc1cccc(CCNS(=O)(=O)c2ccc3c(c2)NC(=O)CO3)c1", "inhibition": "9.07% (inactive)"}, {"smiles": "N#Cc1c(NC(=O)C2CCCO2)sc2c1CCCCC2", "note": "(stereo unspecified)", "inhibition": "-1.14% (inactive)"}, {"smiles": "CN(C(=O)COC(=O)c1cc(-c2ccco2)nc2ccccc12)C1CCS(=O)(=O)C1", "note": "(stereo unspecified)", "inhibition": "30.1% (active)"}, {"smiles": "CCn1nc(C)c(NC(=O)/C=C/c2ccc(OC)c(COc3ccc(Br)cc3)c2)c1C", "inhibition": "7.11% (inactive)"}, {"smiles": "CN(CC(=O)NC1CCCC1)S(=O)(=O)c1cnc[nH]1", "inhibition": "5.78% (inactive)"}, {"smiles": "CCOC(=O)c1c(-c2ccccc2)oc2ccc(OCC(=O)NN)cc12", "inhibition": "3.22% (inactive)"}, {"smiles": "O=C(NC(=S)Nc1cccc2c(O)cccc12)c1cccc(Br)c1", "inhibition": "8.85% (inactive)"}, {"smiles": "CCN(C(=O)COC(=O)c1cc(NS(=O)(=O)c2ccc(Cl)c([N+](=O)[O-])c2)ccc1O)C1CCCCC1", "inhibition": "-1.02% (inactive)"}, {"smiles": "CCOc1cccc2c1OC1(CCCCC1)N1N=C(c3cccnc3)CC21", "note": "(stereo unspecified)", "inhibition": "8.14% (inactive)"}, {"smiles": "COc1ccc(S(=O)(=O)N2CCN(C)CC2)c(C)c1", "inhibition": "-1.79% (inactive)"}, {"smiles": "O=C(NCCc1ccco1)c1nn(Cc2ccccc2)c(=O)c2ccccc12", "inhibition": "1.41% (inactive)"}]}]}
